Source: PubChem (National Center for Advancing Translational Sciences (NCATS))
Hits are enriched below; roughly 5.7% of the tested compounds scored in any of these assays.
KB-V1 MDR tox: KB-V1 MDR subline cytotoxicity; KB-V1 MDR cells viability, CellTiter-Glo, 72 h; 400,000 compounds, 3.4% hits; AID 1347076; Potency, µM (titrated, usually from 46.1 µM), hits mostly cytotoxic; also: potency is read from the fitted curve at half-maximal effect; nearly all actives have a fitted effect of over 60% in size
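Following 72 h at 37 degrees C with compound, KB-V1 cell viability was read by CellTiter-Glo luminescence, medium being phenol-red-free DMEM plus 10% FBS; concentration-response parameters came from normalized, curve-fitted qHTS data.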
KB-3-1 cytotox: KB-3-1 parental cell cytotoxicity | KB-3-1 viability, CellTiter-Glo ATP luminescence, 72 h | Potency, µM (highest dose often 46.1 µM), actives largely listed as cytotoxic | 400,000 compounds, 1.4% hits | AID 1347075; also: potency is read from the fitted curve at half-maximal effect; nearly all actives have a fitted effect of over 60% in size
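Screening of KB-3-1 cells (DMEM, 10% FBS, phenol-red free) ran from lowest to highest compound concentration; after 72 h at 37 °C viability was read luminescently and curves fitted.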
PI4K2A inh: inhibitors of human PI4K2A | 420,000 compounds, 0.13% hits | purified PI4K2A, ADP-Glo luminescence, 1 h; hits give low values | AID 1346378 | activity change, negative = inhibition, % at 76.9 µM | Q9BTU6; in the data active = activity change below about -50%; inconclusive = mostly about -30% to -49%;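 also: -100% = wells without enzyme as full effect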
Target sequence (Q9BTU6 whole entry, looked up): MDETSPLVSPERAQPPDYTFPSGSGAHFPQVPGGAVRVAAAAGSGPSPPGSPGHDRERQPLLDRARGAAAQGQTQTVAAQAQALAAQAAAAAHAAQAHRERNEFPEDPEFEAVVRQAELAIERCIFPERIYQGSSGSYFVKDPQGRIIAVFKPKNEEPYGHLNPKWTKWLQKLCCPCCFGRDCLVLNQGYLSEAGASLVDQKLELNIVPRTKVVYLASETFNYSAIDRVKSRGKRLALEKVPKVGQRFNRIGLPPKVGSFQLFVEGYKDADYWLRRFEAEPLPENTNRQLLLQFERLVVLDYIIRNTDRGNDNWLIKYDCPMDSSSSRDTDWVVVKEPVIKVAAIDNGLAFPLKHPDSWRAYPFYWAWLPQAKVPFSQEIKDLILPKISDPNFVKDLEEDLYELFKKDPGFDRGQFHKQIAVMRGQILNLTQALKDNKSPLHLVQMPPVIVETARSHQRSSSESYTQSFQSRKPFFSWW
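PI4K2A activity was measured by ADP-Glo luminescence: enzyme (4 ug/mL stock) and phosphatidylinositol (1.2 mM stock) in Tris pH 7.5/MgCl2/EGTA/Triton X-100 buffer were reacted with ATP (300 microM stock) for one hour at ambient temperature.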
A549 viability: A549 cytotoxicity, counter-screen for Nrf2 inhibitors; AID 504648; Potency, µM (doses to about 46 µM), for the others: at the highest dose activity change, negative = cytotoxicity, most hits filed as inhibitors; A549 ARE-Fluc cells, CellTiter-Fluor viability, 18-24 h; 390,000 compounds, 0.16% hits; also: potency is read from the fitted curve at half-maximal effect
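A549 ARE-Fluc cells in 5% FBS OPTI-MEM, 5000 cells/well, rested 2 h then exposed to compounds in concentration-response for 18-24 h at 37 °C. Viability by CellTiter-Fluor fluorescence (Ex 405/Em 525) after 30 min; luciferase luminescence (BugLite, 15 min, RT) read afterwards.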
Nrf2 inh: inhibitors of Nrf2 signaling. A549 ARE-Fluc reporter, luciferase luminescence, 18-24 h. AID 504444. 360,000 compounds, 2.1% hits. Potency, µM (highest dose often 46 µM), for the others: at the highest dose activity change, negative = inhibition, usual class: inhibitors; also: potency is read from the fitted curve at half-maximal effect; nearly all actives have a fitted effect of over 60% in size
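A549 ARE_Fluc cells, 5000/well, 5% FBS OPTI-MEM; compounds in dose-response, 18-24 h at 37 °C/5% CO2; CellTiter-Fluor viability read (Ex 405/Em 525), then BugLite luciferase luminescence = Nrf2 activity.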
Giardia killer: Giardia lamblia killing. AID 540267. Giardia lamblia trophozoite viability. 340,000 compounds, 0.15% hits. activity change, % at 7.66 µM, hits read low; in the data active = activity change below about -80%; inconclusive = between about -30% and that limit;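 also: parasites exposed to compound for two days anaerobically before the ATP read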
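Luminescent ATP signal served as the viability read-out, measured 15-30 min after adding ATP detection reagent to trophozoites that had been incubated with compounds for 48 hrs at 37 deg C anaerobically at 100 cells/well.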
* marks the source's active call; other numbers are inactive results; ! = not active in a repeat; [ ] = dose if it differs, or a comment. Unless noted, calls follow the shape of the dose curve; as a rule, active = well fitted curve in the direction sought with a large enough effect; inconclusive = small, poorly fitted or top-dose-only effect, or another doubt; inactive = no such curve, though single readings can be large; an effect the other way counts as inactive or inconclusive. Unless noted, % is scaled to controls: 0 for no effect and ±100 for the full control effect.

What do the screens show for `COC(=O)C1NN=C(C(=O)c2ccc(Cl)cc2)C1c1ccc(OC)cc1` (stereo not given)?
KB-V1 MDR tox: inconclusive; KB-3-1 cytotox: inactive; PI4K2A inh: -2; A549 viability: 0%; Nrf2 inh: -13%; Giardia killer: -12

What do the screens show for `COc1ccc(C(=O)Nc2ccc3[nH]ccc3c2)cc1OC`?
KB-V1 MDR tox: inactive; KB-3-1 cytotox: inconclusive; PI4K2A inh: 1; A549 viability: 0%; Nrf2 inh: 26%; Giardia killer: -16

What do the screens show for `Cc1ccc(C(=O)c2c(C)oc3c2C(=O)C(=O)c2ccccc2-3)cc1`?
KB-V1 MDR tox: 5.2µM*; KB-3-1 cytotox: inconclusive; PI4K2A inh: -63*; A549 viability: inconclusive; Nrf2 inh: inconclusive; Giardia killer: -26

What do the screens show for `COc1ccc(-c2csc(NC(=O)CSCc3c(C)noc3C)n2)c(OC)c1`?
KB-V1 MDR tox: inconclusive; KB-3-1 cytotox: inactive; PI4K2A inh: -2; A549 viability: -15%; Nrf2 inh: 16µM*; Giardia killer: 17

How did Cc1c(NC2(c3nnnn3-c3ccc(Br)cc3)CCCCC2)c(=O)n(-c2ccccc2)n1C do in these assays?
KB-V1 MDR tox: 3.7µM*; KB-3-1 cytotox: inactive; PI4K2A inh: 2; A549 viability: 7%; Nrf2 inh: 21%; Giardia killer: 18

How did O=C(Nc1ccc(N2CCCC2)cc1)c1cc(Br)ccc1Cl do in these assays?
KB-V1 MDR tox: inconclusive; KB-3-1 cytotox: 21µM*; PI4K2A inh: -4; A549 viability: 0%; Nrf2 inh: -21%; Giardia killer: -16

Results for CCOC(=O)c1ccc(NC(=S)N2CCSC2c2ccc(OC)cc2)cc1 (stereo not given) ?
KB-V1 MDR tox: 18µM*; KB-3-1 cytotox: inactive; PI4K2A inh: 2; A549 viability: -3%; Nrf2 inh: -11%; Giardia killer: 3

Results for CCN(CC)c1ccc(/C=N/NC(=S)NCc2ccco2)cc1 ?
KB-V1 MDR tox: inconclusive; KB-3-1 cytotox: 18µM*; PI4K2A inh: 5; A549 viability: -6%; Nrf2 inh: -17%; Giardia killer: -1

What do the screens show for `CC(=O)c1ccc(N/N=C(/C(N)=O)C2=NC(C)(C)Cc3ccccc32)cc1`?
KB-V1 MDR tox: 12µM*; KB-3-1 cytotox: inactive; PI4K2A inh: 2; A549 viability: inconclusive; Nrf2 inh: inconclusive; Giardia killer: 2

What do the screens show for `COc1ccc(N2C(=O)CS(=O)(=O)C23C(=O)N(Cc2ccc(F)cc2)c2ccc(C)cc23)cc1` (stereo not given)?
KB-V1 MDR tox: inconclusive; KB-3-1 cytotox: inactive; PI4K2A inh: 5; A549 viability: 1%; Nrf2 inh: -11%

How did Cc1ccc(C(=O)Nc2ncc(Cc3ccc(F)cc3)s2)o1 do in these assays?
KB-V1 MDR tox: 9.2µM*; KB-3-1 cytotox: 5.8µM*; PI4K2A inh: 3; A549 viability: -6%; Nrf2 inh: inconclusive; Giardia killer: -23

Results for CCOc1ccc(NS(=O)(=O)c2ccc(C(=O)N3CCCC(C)C3)cc2)cc1 (stereo not given) ?
KB-V1 MDR tox: inactive; KB-3-1 cytotox: inconclusive; PI4K2A inh: 3; A549 viability: -11%; Nrf2 inh: 7.3µM*; Giardia killer: -13

Results for Cc1ccc2c(c1)C(c1ccc(F)cc1)N(C(=O)COc1ccc(Cl)cc1Cl)CC(=O)N2 (stereo not given) ?
KB-V1 MDR tox: inconclusive; KB-3-1 cytotox: inconclusive; PI4K2A inh: -1; A549 viability: inconclusive; Nrf2 inh: -6%[9.27 µM]

How did Cn1nnnc1Sc1ncnc2scc(-c3cccc(S(C)(=O)=O)c3)c12 do in these assays?
KB-V1 MDR tox: inconclusive; KB-3-1 cytotox: 21µM*; PI4K2A inh: 7; A549 viability: inconclusive; Nrf2 inh: 8.2µM*; Giardia killer: -2

How did Cc1cc(C)nc(NC(=S)N2CCN(c3ccc(Cl)c(Cl)c3)CC2)c1 do in these assays?
PI4K2A inh: 7

Results for CCOC(=O)c1ccc(-c2ccc(/C=C(\C#N)C(=O)NCC3CCCO3)o2)cc1 (stereo not given) ?
KB-V1 MDR tox: 16µM*; KB-3-1 cytotox: inactive; PI4K2A inh: 0; A549 viability: 13%; Nrf2 inh: inconclusive; Giardia killer: 5

How did Cc1[nH]n(-c2ccc(Br)cc2)c(=O)c1/C=N/NC(=O)c1ccccc1 do in these assays?
KB-V1 MDR tox: 1.3µM*; KB-3-1 cytotox: 7.3µM*; PI4K2A inh: 0; A549 viability: inconclusive; Nrf2 inh: inconclusive; Giardia killer: 1

What do the screens show for `CCOc1ccc(C(=O)NC(=S)Nc2cccc(S(=O)(=O)NC3=NCCC3)c2)cc1`?
KB-V1 MDR tox: 7.3µM*; KB-3-1 cytotox: 2.3µM*; PI4K2A inh: 2; A549 viability: inconclusive; Nrf2 inh: inconclusive; Giardia killer: 14

Results for O=C(CN1C(=O)COc2ccc(S(=O)(=O)N3CCCCCC3)cc21)N1CCN(c2ccc(Cl)cc2)CC1 ?
KB-V1 MDR tox: inconclusive; KB-3-1 cytotox: inactive; PI4K2A inh: 0; A549 viability: 8%; Nrf2 inh: 9%

How did O=C(CCN1C(=O)/C(=C/c2ccccc2Cl)SC1=S)Nc1ccccn1 do in these assays?
KB-V1 MDR tox: inactive; KB-3-1 cytotox: inactive; PI4K2A inh: -9; A549 viability: 4%; Nrf2 inh: 16%; Giardia killer: 0

Results for CC(C)COC(=O)N1CCN(S(=O)(=O)c2ccc3c(c2)CCC3)CC1 ?
KB-V1 MDR tox: 15µM*; KB-3-1 cytotox: inactive; PI4K2A inh: 8; A549 viability: 10%; Nrf2 inh: inconclusive; Giardia killer: 3

What do the screens show for `Nc1cccc(S(=O)(=O)N2CCN(S(=O)(=O)c3c(F)cccc3F)CC2)c1`?
A549 viability: -3%; Nrf2 inh: 3%

How did CCn1c(CSCc2ccc(C)cc2)nnc1SCC(=O)N1CCN(c2ccccc2)CC1 do in these assays?
KB-V1 MDR tox: inactive; KB-3-1 cytotox: inactive; PI4K2A inh: -18; A549 viability: inconclusive; Nrf2 inh: 21µM*; Giardia killer: 31

How did O=C(Nc1cccnc1)c1ccc(Cl)c(S(=O)(=O)N2CCCC2)c1 do in these assays?
KB-V1 MDR tox: inactive; KB-3-1 cytotox: inactive; PI4K2A inh: 3; A549 viability: -5%; Nrf2 inh: inconclusive; Giardia killer: 21
